Some of the results follow. Unmarked numbers belong to inactive results. Activity calls are given as the source filed them.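 Rule for the calls: active = at least twofold enzyme activation in any of six single-dose repeats, which the averaged readout prints as negative percent; inactive = the rest.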

The target in this assay is Intestinal-type alkaline phosphatase (Homo sapiens) (UniProt P09923). The assay is described as follows: enhancement of intestinal alkaline phosphatase activity – biochemical, luminescence, single concentration, uHTS hits, confirmation (AID 434926). The note with it: purified IAP, CDP-Star luminescence, 30 min; at 8.3 µM; hits give low values.
Intestinal-type alkaline phosphatase (Homo sapiens), sequence (P09923 whole entry, looked up): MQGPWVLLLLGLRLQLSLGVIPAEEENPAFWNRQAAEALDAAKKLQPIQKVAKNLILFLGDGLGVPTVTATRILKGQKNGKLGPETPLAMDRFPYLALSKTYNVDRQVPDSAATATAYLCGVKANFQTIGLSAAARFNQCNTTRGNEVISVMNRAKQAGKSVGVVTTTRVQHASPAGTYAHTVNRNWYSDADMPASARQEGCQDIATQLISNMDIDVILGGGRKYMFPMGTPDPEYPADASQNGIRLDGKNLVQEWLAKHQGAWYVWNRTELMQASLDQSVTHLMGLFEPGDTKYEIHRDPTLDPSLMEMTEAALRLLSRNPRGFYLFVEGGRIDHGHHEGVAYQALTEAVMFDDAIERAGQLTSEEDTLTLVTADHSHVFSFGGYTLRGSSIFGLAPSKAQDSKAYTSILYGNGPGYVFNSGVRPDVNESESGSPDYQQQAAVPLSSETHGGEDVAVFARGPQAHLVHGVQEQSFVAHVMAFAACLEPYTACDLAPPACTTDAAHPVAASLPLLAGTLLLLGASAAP
Consider `O=C(Nc1cccc(-c2cccc(Cl)c2)c1)C1CCN(C2CCC2)CC1`, for which the activation (%Activity, negative = activation) was -7.84%.

Regarding `Cn1c(=O)c2sccc2n(Cc2ccc(Br)cc2)c1=O`, the activation (%Activity, negative = activation) is 6.79%.

Turning to `CCOc1ccc(NC(=O)CSc2nncn2C)cc1`, the activation (%Activity, negative = activation) was -83.5% (active). The figure for `Cc1cc(C(=O)NC2CC(C)(C)Cc3c2cnn3-c2ccccc2)n[nH]1` (centres undefined) is 62.1%. Turning to `OC1CN=C2Sc3ccccc3N2C1` (centres undefined), the activation (%Activity, negative = activation) is -100% (active).

For the molecule `O=C(NCCN1CCOCC1)[C@H](Cc1ccccc1)N1C(=O)c2ccccc2C1=O`, the activation (%Activity, negative = activation) is -5.42%. For `Cc1cccc(NS(=O)(=O)c2cccc(C(=O)NNC(=O)c3ccccc3O)c2)c1` the value was 29.2%; for `COc1ccc(CN2CCC(n3nccc3NC(=O)CCCc3ccccc3)CC2)cc1C`, -127% (active); for `N#C/C(=C\c1ccc(O)c(O)c1)C(=O)NCc1ccccc1`, -0.121%. As to `Oc1cccc(/C=N/Nc2ccc(Cl)nn2)c1O`, the activation (%Activity, negative = activation) was 1.16%. With `COc1cc(NC(=O)NCC2CCN(Cc3ccc(C)cc3)CC2)cc(OC)c1OC`, the activation (%Activity, negative = activation) is -1.35%. Turning to `COc1ccc(C(=O)NNc2cc(C)nc(NNC(=O)c3ccc(OC)cc3)n2)cc1`, the activation (%Activity, negative = activation) is -9.79%.

As for `COc1cc(NC(=O)COC(=O)c2cnc(C)cn2)c(C)cc1[N+](=O)[O-]`, the activation (%Activity, negative = activation) was 6.98%. The figure for `CCCCOC(=O)Nc1sc2nc(C)cc(C)c2c1-n1cccc1` is -49%; for `COc1cccc(/C=N\NC(=O)C2=NNC(=O)C2C)c1O` (centres undefined) it is 34.8%. Regarding `CC(=NCc1ccc2c(c1)OCO2)C1=C(O)c2ccccc2C1=O`, the activation (%Activity, negative = activation) is -2.92%. Regarding `Cc1c(NC(=O)CN(C)CC(=O)Nc2ccc(F)c(F)c2F)c(=O)n(-c2ccccc2)n1C`, the activation (%Activity, negative = activation) was -0.594%. For `COc1cc(/C=C2/SC(=S)N(Cc3ccccc3)C2=O)cc(OC)c1O` the value was 3.41%; for `COc1cccc(/C=N/NC(=O)c2[nH]nc3c2CCc2ccccc2-3)c1O`, 13.9%. The figure for `NC(=O)COc1ccc(NC(=O)c2ccccc2-c2ccccc2)cc1` is 9.49%. Turning to `COc1c(O)cc2oc(-c3ccc(O)c(O)c3)cc(=O)c2c1O`, the activation (%Activity, negative = activation) is -36.9%.

On to `OCCCN1c2ccccc2Nc2nnc(-c3ccccc3)cc21`, for which the activation (%Activity, negative = activation) is -25.8%. The figure for `O=C(NNC(=S)Nc1ccccc1)c1cccc(S(=O)(=O)N2CCOCC2)c1` is -70.7%; for `C#CCOCCOCCOCCNc1nc(N2CCN(C(=O)CCCCCCCCCCNC(=O)[C@H]([C@@H](C)CC)n3cc(CCCCN=C(N)N)nn3)CC2)nc(N2CCN(C(=O)CCCCCCCCCCNC(=O)[C@H](CO)n3cc(CCCSC)nn3)CC2)n1` it is 38.5%.
